# Data from PubChem BioAssay (Tox21).
# Results filed as inconclusive are left out. A call without a number means that no potency is given here. Active and inactive are the calls of the source. Calls come from the whole dose curve.
# Biological target: Beta-2 adrenergic receptor (Homo sapiens) (UniProt P07550)
# Experiment: Adrenergic beta2 receptor (ADRB2) small molecule agonists, cell-based qHTS assay (AID 1963593);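 note: CHO cells stably overexpressing human ADRB2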
# Conditions: CHO-ADRB2 cells, cAMP HTRF, 30 min; series mostly up to 42.5 µM
# In short: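 CHO cells stably over-expressing ADRB2 were plated overnight at 37C, then dosed with compounds plus a stimulation mix containing 100uM IBMX and 25uM Ro-20-1724 for 0.5hr at room temperature. cAMP was measured by HTRF competition, 1hr.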
# Chain of Beta-2 adrenergic receptor (Homo sapiens) (P07550 whole entry, looked up): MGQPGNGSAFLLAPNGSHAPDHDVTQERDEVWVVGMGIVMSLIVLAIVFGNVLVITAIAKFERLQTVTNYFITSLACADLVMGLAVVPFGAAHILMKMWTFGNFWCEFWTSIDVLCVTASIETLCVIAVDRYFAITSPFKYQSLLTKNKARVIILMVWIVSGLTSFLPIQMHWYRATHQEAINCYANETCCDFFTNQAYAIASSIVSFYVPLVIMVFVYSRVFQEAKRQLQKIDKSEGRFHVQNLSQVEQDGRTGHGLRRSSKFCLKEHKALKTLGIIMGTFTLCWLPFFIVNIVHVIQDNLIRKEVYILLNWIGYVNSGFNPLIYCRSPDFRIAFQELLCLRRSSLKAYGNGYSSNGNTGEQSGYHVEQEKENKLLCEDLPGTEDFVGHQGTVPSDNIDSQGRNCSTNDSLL
row,Structure (SMILES),Potency
1,O=C(O)c1cccc(N(Cc2cccnc2)c2ccc(OC(F)F)c(OC(F)F)c2)c1,inactive
2,CCC(=O)O[C@]1(C(=O)CCl)[C@@H](C)C[C@H]2[C@@H]3CCC4=CC(=O)C=C[C@]4(C)[C@@]3(F)[C@@H](O)C[C@@]21C,inactive
3,COCCO,inactive
4,CC(C)Cc1ccc(C(C)C(=O)OCc2ccccn2)cc1 (configuration not stated),inactive
5,CN1CCN(Cc2cc(-c3ccc4[nH]c(=O)oc4c3)co2)[C@@H](c2ccc(F)cc2)C1,inactive
6,CCOc1nc2cccc(C(=O)O)c2n1Cc1ccc(-c2ccccc2-c2nn[nH]n2)cc1,inactive
7,CN(C)CCCOC1(Cc2ccccc2)CCCCCC1,inactive
8,Nc1ncnc(Nc2ccccc2)n1,inactive
9,C=CC(=O)OCCOCCOC(=O)C=C,inactive
10,COc1ccc2c(c1)C(=O)N(CCc1ccc(S(=O)(=O)NC(=O)NC3CCCCC3)cc1)C(=O)C2(C)C,inactive
11,C=CCN1CCc2nc(N)sc2CC1,inactive
12,CC(=O)CC(=O)Nc1ccc(C)cc1C,inactive
13,CN1CCN(N)CC1,inactive
14,C#CC(O)CCCCC (configuration not stated),inactive
15,COc1cnc(NS(=O)(=O)c2ccc(N)cc2)nc1,inactive
16,COc1ccc(S(=O)(=O)N2c3ccc(Cl)cc3[C@@](O)(c3ccccc3Cl)[C@H]2C(=O)N2CCC[C@@H]2C(N)=O)cc1OC,inactive
17,OC1(c2ccccc2)CCNCC1,inactive
18,CNC(=O)c1ccccc1Sc1ccc2c(/C=C/c3ccccn3)n[nH]c2c1,inactive
19,CCN(CC)CCOC(=O)C(Cc1cccc2ccccc12)CC1CCCO1 (configuration not stated),inactive
20,N#CCC(=O)NN,inactive
21,C=CC(=O)OCCOC(=O)CCC(=O)O,inactive

row,Structure (SMILES),Potency
1,Cc1ncc([N+](=O)[O-])n1CC(C)O (configuration not stated),inactive
2,Nc1nc2c(ncn2CCC(CO)CO)c(=O)[nH]1,inactive
3,O=C(Oc1ccccc1)c1ccccc1C(=O)Oc1ccccc1,inactive
4,CC(=O)[C@H]1CC[C@H]2[C@@H]3C[C@H](C)C4=CC(=O)CC[C@]4(C)[C@H]3[C@@H](O)C[C@]12C,inactive
5,NCC(=O)O,inactive
6,CCCCCCCCCCCc1ccccc1,inactive
7,C[C@@]12C(=O)OC(=O)[C@]1(C)C1CCC2O1,inactive
8,CNC(=O)c1cnn(-c2nc(N)c3ncn([C@@H]4O[C@H](CO)[C@@H](O)[C@H]4O)c3n2)c1,inactive
9,NC(=O)C1(N2CCCCC2)CCN(CCCC(=O)c2ccc(F)cc2)CC1,inactive
10,CC(C)c1ccc(C(=O)N=C(N)N)cc1S(C)(=O)=O,inactive
11,Oc1cc2ccccc2cc1O,inactive
12,CN1CCCN=C1COC(=O)C(O)(c1ccccc1)C1CCCCC1 (configuration not stated),inactive
13,O=C1CCC(C2CCCCC2)CC1,inactive
14,Nc1ccc(S(=O)(=O)O)c(N)c1,inactive
15,C=CC(=O)OCCCCCCCCCC,inactive
16,CO[Si](CCCS)(OC)OC,inactive
17,CCCCCCCCCCCCOC(=O)c1ccc(O)cc1,inactive
18,CN1CN(C)CN(C)C1,inactive
19,O=C1CCCCCCCCCCOCCCCO1,inactive
20,CCCCOc1cc(C(=O)OCCN(CC)CC)ccc1N,inactive
21,Cc1ccccc1C#N,inactive
